What all share (experiment): NCI-60 one-dose screen, 48 h (100 = growth as untreated, 0 = no growth, -100 = all killed)
Common to all, as to conditions: 10 µM unless noted

Test [1] deals with NCI-H23 lung.
Test [2] relates to NCI-H226 lung.
In test [3] the test system is NCI-H322M lung.
Test [4] deals with HOP-62 NSCLC.
For test [5], the system named is NCI-H460 lung.
In test [6] the test system is HOP-92 NSCLC.
Test [7] concerns NCI-H522 lung.
Test [8] has as its system A549/ATCC NSCLC.
In test [9] the test system is 786-0 renal.
The test system of test [10] is COLO 205 colon.
In test [11] the test system is DU-145 prostate.
Test [12] deals with K-562 leukemia.
The test system of test [13] is MALME-3M melanoma.
For test [14], the system named is MDA-MB-231 breast.
For test [15], the system named is RXF 393 renal.
The subject of test [16] is SF-268 CNS.
Test [17] relates to SF-295 CNS.
Test [18] has as its system SF-539 CNS.
Test [19] relates to UACC-257 melanoma.
The subject of test [20] is M14 melanoma.

SMILES strings stand for the structures. About 83,000 compounds went through this panel and 20% of them were active in at least one assay; those are over-represented in the sample as a whole.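 In brief: 96-well plates, 48 h treatment, single concentration, percent growth endpoint.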 Values without a mark were called inactive. Activity calls are given as the source filed them. Rule for the calls: active = growth percent below 10; inactive = the rest.

For `COc1ccc(-c2nc(SCC(=O)Nc3nc(-c4ccccc4)cs3)[nH]c(=O)c2C#N)cc1`, the growth is 88.3% in test [1]; 85% in test [2]; 90.7% in test [3]; 82.4% in test [4]; 114% in test [5]; 81.5% in test [6]. In addition, the growth in test [7] is 84%; in test [8], 104%; in test [9], 100%; in [10], 112%; in [11], 118%; in [12], 93.5%. Moreover, the growth in [13] is 90.1%; in test [14] it was 95.1%; in test [15] it was 96.6%; in test [16], 95.9%; in test [17], 96.3%; in [18] it was 103%. Moreover, the growth was 109% in [19] and 89.6% in test [20].

For the compound `CCN(CC)CCCC(C)Nc1c2ccc(Cl)cc2nc2ccc(O)cc12` (configuration not stated), the growth in [1] was 46.2%; in [2] it was 39.4%; in test [3] it was 38%; in test [4], 42.1%; in test [5], 14.7%; in test [6] it was 50.3%. The growth in test [7] is 37%; in test [8] it was 24.4%; in test [9] it was 22.3%; in [10], -16.4% (active); in [11], 41.3%; in test [12], -3.7% (active). For the same compound, the growth is 51.2% in test [13]; 47.4% in [14]; -19.9% (active) in test [15]; 58.5% in test [16]; 61% in test [17]; 15.6% in test [18]. For the same compound, the growth is -58.4% (active) in test [19] and 14.2% in test [20].

For `O=[N+]([O-])c1ccc(N2c3ccncc3Sc3ccncc32)cc1`, the growth in test [1] is 102%; in [2], 105%; in test [3], 105%; in test [4], 104%; in test [5], 122%; in test [6] it was 80.2%. The growth in [7] was 87.8%; in [8], 110%; in test [9], 107%; in test [11] it was 117%; in [12] it was 83%; in [13] it was 122%. Further, the growth is 77.1% in test [14]; 83.6% in [15]; 129% in [16]; 103% in [17]; 99.3% in test [18]; 113% in [19]. Moreover, the growth in test [20] is 106%.

In the case of `N#C/C(=C\c1ccc(Br)cc1)n1nnc2cc(F)c(F)cc21`, the growth in [1] is 28.5%; in [2] it was 37.3%; in test [3] it was 58.6%; in test [4], 25.9%; in test [5], 30.5%; in [6], -9.69% (active). Besides, the growth is 19.9% in [7]; 41.5% in [8]; 23.2% in test [9]; 15.6% in [11]; 9.36% (active) in [12]; 65.7% in test [13]. Besides, the growth in [14] is 15%; in test [15], 2.12% (active); in [16] it was 33.8%; in test [17] it was 98.6%; in [18] it was -2.33% (active); in test [19], 50.6%. For the same compound, in [20], the growth is 18.1%.

As to `CC(CN1CCCCC1)C(=O)c1ccccc1` (configuration not stated), the growth is 101% in test [1]; 103% in [2]; 102% in test [3]; 103% in test [4]; 105% in test [5]; 79% in test [6]. For the same compound, the growth in [7] was -57.1% (active); in test [8] it was 98%; in test [9], 105%; in test [10], 108%; in test [11] it was 104%; in [12], 101%. In addition, the growth was 107% in test [13]; 99.7% in test [14]; 112% in test [15]; 99.9% in test [16]; 101% in test [17]; 92.1% in test [18]. For the same compound, the growth was 103% in [19] and 98.3% in [20].

As for `COc1cc(OC)cc(C2CC(=O)Nc3c2c(C)nn3-c2nc3ccccc3[nH]2)c1` (configuration not stated), the growth in [1] is 5.52% (active); in [2], 36.5%; in test [3], 59.9%; in test [4] it was -44.2% (active); in [5], 5.89% (active); in [6] it was 0.274% (active). For the same compound, the growth in test [7] was 3.99% (active); in [8], 15.2%; in test [9] it was 25.4%; in test [10], 51.4%; in test [11], 53.3%; in test [12], 9.41% (active). For the same compound, the growth was 38.3% in test [13]; 16.5% in test [14]; -0.824% (active) in test [15]; 29.3% in test [16]; -62.9% (active) in test [17]; 18.4% in [18]. Further, the growth was 23.9% in test [19] and 11.8% in [20].

Turning to `O=C(Nc1cccc(C(F)(F)F)c1)Nc1cccc(C(F)(F)F)c1`, the growth in test [1] is 1.97% (active); in test [2] it was -1.66% (active); in [3], 16.7%; in [4], -1.14% (active); in [5], 5.08% (active); in [6], -16.2% (active). In addition, the growth in [7] is -35% (active); in test [8], -1.94% (active); in test [9], 8.34% (active); in [11] it was 25%; in test [12], 11.5%; in test [13], -17.1% (active). Moreover, the growth in [14] was -34.8% (active); in test [15], 22.7%; in [16] it was 22.7%; in [17] it was 4.86% (active); in test [18], 19.5%; in test [19], -32.9% (active). Further, the growth in [20] was 13%.

Consider `COc1ccc(C2CC(c3cccc(OC)c3)=NN2C(=O)c2cc(OC)c(OC)c(OC)c2)cc1` (configuration not stated), for which the growth is 30.6% in test [1]; 79.9% in test [2]; 45.1% in [3]; 39.9% in test [4]; 11.4% in [5]; 35.9% in test [6]. Further, the growth was 2.3% (active) in test [7]; 32.5% in [8]; 21.6% in test [9]; -1.64% (active) in [10]; -24.7% (active) in test [11]; 5.93% (active) in test [12]. Besides, the growth in test [13] was 37.7%; in test [14], 33.6%; in [15], 23.4%; in test [16], 41.4%; in test [17], 7.64% (active); in test [18], -16% (active). The values for the growth in [19] and in [20] were 65% and 16.5%, respectively.

The values are drawn from PubChem BioAssay (NCI).
